Records with an inconclusive call do not appear. Calls of active or inactive are those of the source. Calls follow the shape of the dose curve; as a rule, active = well fitted curve in either direction with a large enough effect (not every such curve was filed as active); inconclusive = small, poorly fitted or top-dose-only effect, or another doubt; inactive = flat fitted curve, though single readings scatter.
% is scaled to controls: 0 for no effect and ±100 for the full control effect.

One experiment in a line: NFAT Signaling Pathway (AID 444).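 Also: carbachol stimulus at about its EC50 of 1 µM final.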 Conditions: Jurkat NFAT-bla M1, carbachol, beta-lactamase ratio, 5 h; at 7.69 µM (top of the series) unless noted. The gist of the method: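 Jurkat cells carrying an NFAT-driven β-lactamase reporter and co-transfected muscarinic M1 receptor were treated with compound plus carbachol (1 uM final, an EC50 level) for 5 h at 37 °C. CCF4 loading followed for 1 h at RT; 460/530 nm ratio gave %activity.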
For `O=C(O)[C@H](Cc1ccccc1)N1C(=O)c2ccccc2C1=O`, the activity change, negative = inhibition is 16.6% (inactive).
On the same count and under the same terms, the figure for `COC(=O)c1cc(=O)[nH]c(=O)[nH]1` is 1.11% (inactive); for `O=C1CCC[C@H]1C(=O)Nc1ccc2ccccc2c1` it is 16.2% (inactive); for `COCCn1c(=O)cnc2cnc(N3CCNCC3)nc21` it is -7.03% (inactive).
Same read-out and setting: under `N[C@@H](CNO)C(=O)O` stands 0.975% (inactive); under `C[C@@H](SCc1ccccc1)C(=O)O`, 12.1% (inactive).
On the same count and under the same terms, the figure for `C[N+](C)(C)CC(=O)N/N=C\c1c(O)ccc2ccccc12` is -5.58% (inactive); for `O=C(O)CCn1cnc2c(=S)nc[nH]c21` it is 1.47% (inactive).
Take `CCOC(=O)c1c(O)[nH]c(=O)c(CC)c1C`: the activity change, negative = inhibition is -3.29% (inactive).
Still for that read-out and setting: under `Nc1ccc(Cc2ccc(N)c(C(=O)O)c2)cc1C(=O)O` stands 16.6% (inactive).
On the same count and under the same terms, the figure for `O=S(=O)(c1ccccc1)N1CCN(S(=O)(=O)c2ccccc2)c2ccccc21` is -13.6% (inactive).
On the same count and under the same terms, under `CN1[C@@H](c2ccccc2)CC(=NO)C[C@H]1c1ccccc1` stands -20.1% (inactive); under `CC(C)[C@@H](C(=O)O)N1C(=O)c2ccccc2C1=O`, -8.21% (inactive).
With `O=c1c2ccccc2c2ccccc2c(=O)n1-c1cc2c3ccccc3ccc2c2ccccc12`, the activity change, negative = inhibition is 2.31% (inactive).
Still for that read-out and setting: the figure for `O=C(O)c1cncc(C(=O)O)c1` is 3.72% (inactive); for `CC(C)=C[C@H]1[C@@H](COC(=O)c2cc3c(cc2Cl)OCO3)C1(C)C` it is 1.43% (inactive); for `O=C(O)CCCSc1nc2ccccc2s1` it is -19.5% (inactive).
As to `O=C(O)/C(Cc1cn[nH]n1)=N\O`, the activity change, negative = inhibition is 0.206% (inactive).
Still for that read-out and setting: the figure for `O=C(O)C(=Cc1ccnc2ccccc12)C(=O)O` is 24.2% (inactive); for `Cn1c(=O)c2c(ncn2CCSS(=O)(=O)O)n(C)c1=O` it is 18.1% (inactive).
Still for that read-out and setting: under `C=CCNS(=O)(=O)c1ncnc2nc[nH]c12` stands -12.1% (inactive); under `CN1CCN(CCCNN)CC1`, 0.682% (inactive).
Take `c1ccc(CN2COc3c(ccc4c5c(ccc34)CN(Cc3ccccc3)CO5)C2)cc1`: the activity change, negative = inhibition was 7.9% (inactive).
Turning to `CCCS(=O)(=O)O`, the activity change, negative = inhibition is 0.712% (inactive).
On the same count and under the same terms, the figure for `CC(=O)CSCc1ccccn1` is -1.92% (inactive).
The same measure, in the same setting: under `CC(C)[C@H](Nc1ncnc2nc[nH]c12)C(=O)O` stands -3.53% (inactive).
On the same count and under the same terms, the figure for `Nc1nc2c(ncn2[C@H]2CC[C@@H](CO)O2)c(=O)n1C(=O)c1ccccc1` is -10.1% (inactive).
`CC1=C(/C=C\C(=O)O)C(C)(C)CCC1`: the activity change, negative = inhibition is 11.9% (inactive).
Same read-out and setting: under `C[n+]1cccc(/C=C\c2ccc3cccc(O)c3n2)c1` stands 10.1% (inactive).
Same read-out and setting: the figure for `COc1ccc(Br)c2c1C[C@H](C(=O)O)CC2` is 2.11% (inactive); for `COC(=O)c1cc(-c2ccc3ccccc3c2)[nH]c(=O)c1C#N` it is 1.77% (inactive); for `O=C(O)[C@H]1O[C@H]1C(=O)O` it is -1.75% (inactive).
The same measure, in the same setting: the figure for `COc1cc(C(=O)O)c([N+](=O)[O-])c(OC)c1OC` is 3.25% (inactive); for `C[C@H](NCCN(C)C)[C@@H]1CCC2C3CCc4cc(O)ccc4[C@H]3CCC21C` (stereo not given in full) it is -1% (inactive); for `O=C(O)/C(Cc1ccc([N+](=O)[O-])cc1)=N/O` it is -0.295% (inactive).
In the case of `C(=N/Nc1ccccn1)/c1cccnc1`, the activity change, negative = inhibition was 5.25% (inactive).
Still for that read-out and setting: the figure for `CC1=NNC(=S)NCCCN2CCN(CCCNC(=S)NN=C(C)C=NNC(=S)NCCCN3CCN(CCCNC(=S)NN=C1)CC3)CC2` is 5.96% (inactive); for `CN(C)CCN1C(=O)CC[C@]2(C)C1=CC[C@@H]1[C@@H]2CC[C@]2(C)[C@H]1CC[C@]2(C)O` it is -6.05% (inactive); for `Nc1ccccc1N=Nc1c(S(=O)(=O)O)cc2cc(S(=O)(=O)O)cc(O)c2c1O` it is -1.89% (inactive).
Same read-out and setting: under `N#C[C@H](C(=O)O)C(c1c(Cl)cccc1Cl)[C@H](C#N)C(=O)O` stands 5.02% (inactive).

A further experiment in a line: Stat Signaling Pathway (AID 446).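 Also: ME-180 cervical cancer cells given 40 pM IL-6 alongside compound; SIE-controlled beta-lactamase reporter measured as 460/530 nm FRET emission ratio.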 Conditions: ME-180 (cervical carcinoma) SIE beta-lactamase reporter, IL-6 stimulated, 5 h; at 7.69 µM (top of the series) unless noted. The gist of the method:
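FRET read-out (405 nm excitation, 460/530 nm emission) of a beta-lactamase reporter under a STAT-inducible element in ME-180 cervical carcinoma cells. Cells with compound receive 40 pM IL-6 for 5 h. Values are normalised to AC90 stimulation and AC90 JAK-inhibitor controls.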
For the compound `O=C(O)[C@H](Cc1ccccc1)N1C(=O)c2ccccc2C1=O`, the activity, negative = inhibition was -2.52% (inactive).
On to `COC(=O)c1cc(=O)[nH]c(=O)[nH]1`, for which the activity, negative = inhibition was -3.43% (inactive).
Same read-out and setting: under `O=C1CCC[C@H]1C(=O)Nc1ccc2ccccc2c1` stands 8.65% (inactive); under `COCCn1c(=O)cnc2cnc(N3CCNCC3)nc21`, -2.85% (inactive); under `N[C@@H](CNO)C(=O)O`, -9.2% (inactive).
Turning to `C[C@@H](SCc1ccccc1)C(=O)O`, the activity, negative = inhibition is -3.81% (inactive).
Consider `C[N+](C)(C)CC(=O)N/N=C\c1c(O)ccc2ccccc12`, for which the activity, negative = inhibition was 10.1% (inactive).
Still for that read-out and setting: under `O=C(O)CCn1cnc2c(=S)nc[nH]c21` stands -0.455% (inactive); under `CCOC(=O)c1c(O)[nH]c(=O)c(CC)c1C`, 13.4% (inactive).
Same read-out and setting: the figure for `Nc1ccc(Cc2ccc(N)c(C(=O)O)c2)cc1C(=O)O` is 1.75% (inactive); for `O=S(=O)(c1ccccc1)N1CCN(S(=O)(=O)c2ccccc2)c2ccccc21` it is -7.57% (inactive); for `CN1[C@@H](c2ccccc2)CC(=NO)C[C@H]1c1ccccc1` it is 5.8% (inactive).
The same measure, in the same setting: the figure for `CC(C)[C@@H](C(=O)O)N1C(=O)c2ccccc2C1=O` is 2.83% (inactive).
As to `O=c1c2ccccc2c2ccccc2c(=O)n1-c1cc2c3ccccc3ccc2c2ccccc12`, the activity, negative = inhibition is -7.32% (inactive).
Take `O=C(O)c1cncc(C(=O)O)c1`: the activity, negative = inhibition is 6.17% (inactive).
The same measure, in the same setting: the figure for `CC(C)=C[C@H]1[C@@H](COC(=O)c2cc3c(cc2Cl)OCO3)C1(C)C` is 13.6% (inactive); for `O=C(O)CCCSc1nc2ccccc2s1` it is 4.62% (inactive); for `O=C(O)/C(Cc1cn[nH]n1)=N\O` it is 1.63% (inactive).
Same read-out and setting: the figure for `O=C(O)C(=Cc1ccnc2ccccc12)C(=O)O` is 9.09% (inactive).
Same read-out and setting: the figure for `Cn1c(=O)c2c(ncn2CCSS(=O)(=O)O)n(C)c1=O` is -2.16% (inactive); for `C=CCNS(=O)(=O)c1ncnc2nc[nH]c12` it is 14.4% (inactive).
`CN1CCN(CCCNN)CC1`: the activity, negative = inhibition is 1.99% (inactive).
Turning to `c1ccc(CN2COc3c(ccc4c5c(ccc34)CN(Cc3ccccc3)CO5)C2)cc1`, the activity, negative = inhibition is 8.56% (inactive).
For `CCCS(=O)(=O)O`, the activity, negative = inhibition is 4.08% (inactive).
On the same count and under the same terms, the figure for `CC(=O)CSCc1ccccn1` is -2.34% (inactive); for `CC(C)[C@H](Nc1ncnc2nc[nH]c12)C(=O)O` it is -3.88% (inactive).
Same read-out and setting: the figure for `Nc1nc2c(ncn2[C@H]2CC[C@@H](CO)O2)c(=O)n1C(=O)c1ccccc1` is 0.604% (inactive); for `CC1=C(/C=C\C(=O)O)C(C)(C)CCC1` it is 0.469% (inactive).
On the same count and under the same terms, under `C[n+]1cccc(/C=C\c2ccc3cccc(O)c3n2)c1` stands 3.53% (inactive).
With `COc1ccc(Br)c2c1C[C@H](C(=O)O)CC2`, the activity, negative = inhibition is -1.98% (inactive).
Same read-out and setting: under `COC(=O)c1cc(-c2ccc3ccccc3c2)[nH]c(=O)c1C#N` stands -1.42% (inactive); under `O=C(O)[C@H]1O[C@H]1C(=O)O`, 2.71% (inactive).
Still for that read-out and setting: under `COc1cc(C(=O)O)c([N+](=O)[O-])c(OC)c1OC` stands 0.596% (inactive).
Still for that read-out and setting: the figure for `C[C@H](NCCN(C)C)[C@@H]1CCC2C3CCc4cc(O)ccc4[C@H]3CCC21C` (stereo not given in full) is -5.94% (inactive).
Take `O=C(O)/C(Cc1ccc([N+](=O)[O-])cc1)=N/O`: the activity, negative = inhibition was 7.71% (inactive).
Regarding `C(=N/Nc1ccccn1)/c1cccnc1`, the activity, negative = inhibition is 2.75% (inactive).
On the same count and under the same terms, the figure for `CC1=NNC(=S)NCCCN2CCN(CCCNC(=S)NN=C(C)C=NNC(=S)NCCCN3CCN(CCCNC(=S)NN=C1)CC3)CC2` is -0.247% (inactive).
Same read-out and setting: under `CN(C)CCN1C(=O)CC[C@]2(C)C1=CC[C@@H]1[C@@H]2CC[C@]2(C)[C@H]1CC[C@]2(C)O` stands 6.79% (inactive).
The same measure, in the same setting: under `Nc1ccccc1N=Nc1c(S(=O)(=O)O)cc2cc(S(=O)(=O)O)cc(O)c2c1O` stands -10.2% (inactive); under `N#C[C@H](C(=O)O)C(c1c(Cl)cccc1Cl)[C@H](C#N)C(=O)O`, 5.11% (inactive).
